Data published in PubChem BioAssay AID1903 (Southern Research Specialized Biocontainment Screening …, 2009).
Screen size: about 310,000 compounds; about 1,200 (0.39%) were called active. How the calls were made is not given here. Not all results are given here. Results with a measured potency or affinity are listed apart.

Target: Large T antigen (Simian virus 40) (UniProt P03070)
Assay: SV40 large T antigen inhibitors, biochemical (AID 1903)
Settings: SV40 large T antigen ATPase/helicase inhibition assay; at 20 µM; stronger effect = higher value

Large T antigen (Simian virus 40), sequence (P03070 whole entry, looked up): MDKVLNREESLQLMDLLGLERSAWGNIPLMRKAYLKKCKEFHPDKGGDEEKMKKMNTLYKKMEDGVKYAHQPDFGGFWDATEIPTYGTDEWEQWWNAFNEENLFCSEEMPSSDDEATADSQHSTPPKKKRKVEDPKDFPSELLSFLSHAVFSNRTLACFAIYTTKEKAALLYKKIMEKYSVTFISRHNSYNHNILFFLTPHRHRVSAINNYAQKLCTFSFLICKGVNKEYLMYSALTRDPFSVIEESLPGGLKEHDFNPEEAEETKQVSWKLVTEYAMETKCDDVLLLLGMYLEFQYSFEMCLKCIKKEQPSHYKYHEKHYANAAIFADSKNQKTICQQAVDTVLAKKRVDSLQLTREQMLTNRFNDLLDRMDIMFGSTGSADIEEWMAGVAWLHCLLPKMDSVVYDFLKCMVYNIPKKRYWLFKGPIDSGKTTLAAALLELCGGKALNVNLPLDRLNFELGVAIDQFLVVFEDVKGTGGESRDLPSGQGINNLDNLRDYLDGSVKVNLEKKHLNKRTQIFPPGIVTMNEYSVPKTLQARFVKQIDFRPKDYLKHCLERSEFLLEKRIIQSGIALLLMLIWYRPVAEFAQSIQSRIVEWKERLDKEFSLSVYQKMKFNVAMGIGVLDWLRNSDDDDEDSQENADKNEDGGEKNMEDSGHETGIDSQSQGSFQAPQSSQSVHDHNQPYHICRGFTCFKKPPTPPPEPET

inhibition, inactive:
Cc1nn(CC(=O)N/N=C/c2cccs2)c(C)c1[N+](=O)[O-] 11.7%, O=C(Nc1ccc(N2CCN(C(=O)c3ccccc3F)CC2)cc1)c1ncn[nH]1 8.25%, Cc1ccc2nc(Cl)c(/C=N/NC(=O)CN3CCOCC3)cc2c1 11.5%, COc1ccc(C(Nc2ccccn2)c2c(NC(=O)c3ccco3)sc(C)c2C)cc1 (configuration not stated) 14.4%, Cc1cc(C)n(CC(=O)NC2CCCc3c2cnn3-c2ccc(C)c(C)c2)n1 (configuration not stated) 2.04%, CC(C)C(CCN1C(=O)c2ccccc2C1=O)c1ccco1 (configuration not stated) 16.2%, CCCN(C(=O)CCSc1ccc(F)cc1)c1c(N)n(Cc2ccccc2)c(=O)[nH]c1=O 5.85%, CCCCCCC(=O)Nc1nnc(CC)s1 4.74%, COc1ccc(CC(=O)N/N=C/c2sccc2C)cc1 4.71%, O=C(Nc1cccc2ccccc12)N1CC=CCC1 5.64%, CCOc1ccc(C(=O)NC(=S)Nc2ncccc2C)cc1[N+](=O)[O-] 5.78%, COc1ccc(-c2noc(N3CCCC(C(=O)Nc4ccc(F)cc4F)C3)n2)cc1 (configuration not stated) 5.72%, CC1=NN(c2ccc(C)cc2)C(=O)/C1=C\c1ccc(Br)s1 -1.11%, O=C1N/C(=C/c2ccc(Br)s2)C(=O)N1c1ccccc1 8.81%, Cc1ccc(S(=O)(=O)N2CCCCC2)cc1C(=O)NC1CC(C)(C)NC(C)(C)C1 13.5%, COC(=O)C1=C(O)/C(=C\c2sccc2C)N=C1C 10.2%, COC(=O)C1=C(O)/C(=C\c2ccc(OCC(=O)Nc3ccccc3)cc2)N=C1C 4.47%, CCOC(=O)C1=C(O)/C(=C\c2ccc(OC)c(OC)c2)N=C1C 4.98%, CCOC(=O)C1=C(O)/C(=C/c2cc(OC)c(OC)c(OC)c2)N=C1C 3.44%, COC(=O)C1=C(O)/C(=C\c2ccc(OCC(=O)Nc3ccc(OC)cc3)cc2)N=C1C 7.17%, COC(=O)C1=C(O)/C(=C\c2ccc(OCC(=O)Nc3ccccc3OC)cc2)N=C1C -3.54%, C=CCc1cccc(CNc2nc3ccccc3n2CCN2CCOCC2)c1O -5.32%, O=C(/C=C/c1cccc(Br)c1)NC1CCN(Cc2ccccc2)CC1 7.35%, Oc1ccccc1N=Cc1sc2ccccc2c1Cl 19.7%, CSc1ccccc1NC(=O)CSc1nncs1 14.5%, CN(C(=O)C1CCCO1)c1nnc(-c2ccccn2)s1 (configuration not stated) 8.98%, CN(C)c1ccc(NC(=O)CN2C(=O)CC(c3ccccc3)=Nc3ccccc32)cc1 47%, CCc1ccc(NC(=O)CC2NCCNC2=O)cc1 (configuration not stated) 8.15%, CN1CC(=O)N(CC(=O)Nc2ccc(N(C)C)cc2)c2ccccc2C1=O 37.1%, Cc1nn(CC(=O)Nc2ccc(S(=O)(=O)N(C)C)cc2)c(C)c1[N+](=O)[O-] 10.9%, Cc1ccc(NC(=O)CC2NCCNC2=O)cc1 (configuration not stated) 5.94%, CC(=O)c1ccc(NC(=O)Cn2nc(C)c([N+](=O)[O-])c2C)cc1 4.55%, CCN(CC)c1ccc(NC(=O)CN2CCN(CC(=O)Nc3ccc(F)cc3)CC2)cc1 26.9%, O=C(CN1CCCC1)Nc1ccc(F)cc1 -4.88%, CC12CCC(c3n[nH]c(=S)nc31)C2(C)C (configuration not stated) 24.4%, Cc1ccc(SCC(=O)OCC(=O)NC2CCCCCC2)cc1 12.4%, O=C(CNC(=O)C12CC3CC(CC(C3)C1)C2)NC1=NCCS1 14.4%, Cn1ccc(C(=O)Oc2ccc(C(=O)Nc3ccc(F)cc3F)cc2)n1 1.18%, O=C(COC(=O)c1ccc(Cl)nc1)NCCNC(=O)COC(=O)c1ccc(Cl)nc1 14.5%, CC(=O)C1=C(O)C(=O)N(c2ccc(O)cc2)C1c1ccc(C)cc1 (configuration not stated) 23.3%, Cn1cc(C(=O)Nc2ccc(F)c(Cl)c2)cn1 8.31%, COc1cccc(S(=O)(=O)Nc2ccc(C(=O)N3CCCCCC3)cc2)c1 -1.76%, COc1ccc(CN2CCN(C(=O)CC(C)C)CC2)c2ccccc12 0.53%, C/C(=C\C(=O)c1ncc(C(F)(F)F)cc1Cl)N(C)C 9.23%, Cn1cc(CN2CCC(n3nccc3NC(=O)Cc3ccccc3)CC2)cn1 2.67%, O=C(NC(NCC1CCCO1)C(Cl)(Cl)Cl)c1cccc2ccccc12 (configuration not stated) 2.66%, NC(=O)c1cc(-c2ccccc2)sc1NC(=O)CN1CCCCC1 25.6%, CCc1cccc(N(C(=O)c2csnn2)C(C(=O)NC(C)(C)C)c2ccncc2)c1 (configuration not stated) 14.2%, Cc1ccc(SCC(=O)Nc2ccc3c(c2)C(=O)N(C)C3=O)cc1 3.52%, CC(C)(C)NC(=O)CN1CCC(O)(c2ccccc2)CC1 -0.59%, CC(C)c1ccc(NC(=O)Cn2ncn3c(cc4ccccc43)c2=O)cc1 5.59%, CCN(CC)c1ccc(NC(=O)CN2CCN(c3ccc(F)cc3)CC2)cc1 22.8%, CCc1ccc(NC(=O)Cn2ncn3c(cc4ccccc43)c2=O)cc1 8.68%, CCN(c1ccc(NC(=O)COC(=O)CCC(=O)c2ccc(F)cc2)cc1)C(C)C 23.7%, O=C(CN1CCN(c2ccc(Cl)cc2)CC1)Nc1ccc(F)cc1 5.08%, CCN(CC)c1ccc(NC(=O)COC(=O)CCC(=O)c2ccc(F)cc2)cc1 26.6%, CCN1CCN(CC(=O)Nc2ccc(N(C)C)cc2)CC1 15.6%, O=C(NCCCN1CCOCC1)c1cccc(NC(=O)c2ccccc2)c1 8.5%, Cc1cc(C)n(Cc2ccc(NC(=O)c3c([N+](=O)[O-])c(C)nn3C)cc2)n1 21.7%, Cn1ccnc1/C(=N\NC(=O)c1ccccc1)c1cccc([N+](=O)[O-])c1 17.9%, Cc1nc2nc(C)c(CCC(=O)O)c(C)n2n1 8.37%, CCCCC(CC)C(=O)Nc1ccc(C)c(O)c1 (configuration not stated) 1.23%, CCOc1ccc(S(=O)(=O)n2cnc3ccccc32)cc1 12.2%, CCCc1cc2c(=O)n(NC(=O)c3nn(C)cc3[N+](=O)[O-])c(C)nc2s1 15.2%, CCCCOP(=O)(c1ccc(N(C)C)cc1)C(O)c1cccnc1 (configuration not stated) 7.96%, Cc1ccc(C(=O)NCc2ccncc2)cc1S(=O)(=O)Nc1cccc(C)c1C 2.57%, O=C(COC(=O)Cn1nnc2ccccc21)Nc1ccccc1Br 7.03%, COc1ccc(NC(=O)COC(=O)Cn2nnc3ccccc32)cc1 12.6%, O=C(NC1CCCC1)C1CCCN(S(=O)(=O)c2cnc[nH]2)C1 (configuration not stated) 5.21%, CCOC(=O)c1ccc(NC2c3ccccc3C(=O)N2c2ccccn2)cc1 (configuration not stated) 0.465%, Cc1ccccc1NC(=O)CC1SC(=O)N(c2ccccc2)C1=O (configuration not stated) 14%, O=C(CC1SC(=O)N(c2ccccc2)C1=O)Nc1ccccc1 (configuration not stated) 38.4%, CO/N=C/C(=N\Nc1cc(OC)cc(OC)c1)C(=O)c1ccccc1 9.31%, Cc1ccc(CNc2ccc3c(c2)ncn3C(C)(C)C)cc1 21.9%, CCn1cnc2cc(NCc3ccc(C)cc3)ccc21 35.2%, CCN(CC)c1ccc(CNc2ccc3c(c2)ncn3CC)cc1 32.3%, CN(C)c1ccc(CNc2ccc3c(c2)ncn3C(C)(C)C)cc1 37.9%, CCc1ccc(CNc2ccc3c(c2)ncn3C)cc1 22.1%, CCc1ccc(CNc2ccc3c(c2)ncn3CC)cc1 24.4%, Cc1nc2cc(-c3sccc3-n3cccc3)nn2c(C)c1C 5.6%, Cc1ccc(NS(=O)(=O)c2ccc(CCC(=O)NCc3cccnc3)cc2)cc1 7.61%, COC(=O)c1ccc(COc2cccc3c2CCN(Cc2ccccc2)C3=O)o1 4.93%, Brc1ccc2[nH]c3c(NCc4ccccn4)ncnc3c2c1 4.68%, O=C(Nc1ccccc1)N(Cc1ccccc1)C1=NCCS1 5.16%, O=C(O)COc1ccccc1/C=N/NC(=O)CN1CCN(Cc2ccccc2Cl)CC1 2.27%, CCOC(=O)c1c(NC(=O)/C=C\C(=O)O)sc(C)c1-c1ccccc1 12.2%, CCOC(=O)c1c(NC(=O)/C=C/C(=O)O)sc(C)c1-c1ccc(Cl)cc1 47.5%, O=C(Nc1c(-c2ccccc2)nc2ccccn12)c1ccco1 19.3%, CCOC(=O)CNc1c(-c2ccc(Cl)cc2)nc2cnccn12 14.1%, CCOC(=O)CNc1c(-c2ccccc2)nc2ccc(Cl)cn12 13.6%, Cc1ccc2[nH]c(=O)c(-c3nc4ccccn4c3NCc3ccco3)cc2c1 26%, COCCNc1c(-c2ccc(O)cc2)nc2ccc(Cl)cn12 25.7%, OCCNc1nc(Cl)nc(NCc2ccco2)n1 3.58%, CCOC(=O)CNc1c(-c2ccc(OC)cc2)nc2ccc(Cl)cn12 19.4%, CC(C)c1ccc(Nc2nc(Cl)nc(NCc3ccco3)n2)cc1 23.9%, Cc1ccc(CCNC(=O)C2CCCN(S(=O)(=O)c3cccc4nsnc34)C2)cc1 (configuration not stated) 4.61%, CN(C)/C=C/C(=O)c1ccc(Cl)c([N+](=O)[O-])c1 11.3%
